{
  "source": "PubChem BioAssay (EPA / NIEHS)",
  "key": {"DIO1 (gene 1733)": {"tested_on": "DIO1 (gene 1733)", "experiment": "CCTE_GLTED_hDIO1: CCTE's human Deiodinase 1 (DIO1) Inhibition Assay, Great Lakes Toxicology and Ecology Division (GLTED) Lab (AID 2283987);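 further: isolated human DIO1 enzyme in a cell-free setup rather than cells; enzyme activity read as free iodide liberated from substrate via Sandell-Kolthoff colorimetry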", "procedure,_shortened": "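Inhibition read as reduced iodide release: after 3 h of human DIO1 with chemical, free iodide is quantified colorimetrically (Sandell-Kolthoff cerium/arsenic reaction). Triplicate plates, DMSO baseline.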"}, "[1]": {"biological_target": "Nucleoli Translocation, AR (gene 367) (UniProt P10275)", "sequence (P10275 whole entry, looked up)": "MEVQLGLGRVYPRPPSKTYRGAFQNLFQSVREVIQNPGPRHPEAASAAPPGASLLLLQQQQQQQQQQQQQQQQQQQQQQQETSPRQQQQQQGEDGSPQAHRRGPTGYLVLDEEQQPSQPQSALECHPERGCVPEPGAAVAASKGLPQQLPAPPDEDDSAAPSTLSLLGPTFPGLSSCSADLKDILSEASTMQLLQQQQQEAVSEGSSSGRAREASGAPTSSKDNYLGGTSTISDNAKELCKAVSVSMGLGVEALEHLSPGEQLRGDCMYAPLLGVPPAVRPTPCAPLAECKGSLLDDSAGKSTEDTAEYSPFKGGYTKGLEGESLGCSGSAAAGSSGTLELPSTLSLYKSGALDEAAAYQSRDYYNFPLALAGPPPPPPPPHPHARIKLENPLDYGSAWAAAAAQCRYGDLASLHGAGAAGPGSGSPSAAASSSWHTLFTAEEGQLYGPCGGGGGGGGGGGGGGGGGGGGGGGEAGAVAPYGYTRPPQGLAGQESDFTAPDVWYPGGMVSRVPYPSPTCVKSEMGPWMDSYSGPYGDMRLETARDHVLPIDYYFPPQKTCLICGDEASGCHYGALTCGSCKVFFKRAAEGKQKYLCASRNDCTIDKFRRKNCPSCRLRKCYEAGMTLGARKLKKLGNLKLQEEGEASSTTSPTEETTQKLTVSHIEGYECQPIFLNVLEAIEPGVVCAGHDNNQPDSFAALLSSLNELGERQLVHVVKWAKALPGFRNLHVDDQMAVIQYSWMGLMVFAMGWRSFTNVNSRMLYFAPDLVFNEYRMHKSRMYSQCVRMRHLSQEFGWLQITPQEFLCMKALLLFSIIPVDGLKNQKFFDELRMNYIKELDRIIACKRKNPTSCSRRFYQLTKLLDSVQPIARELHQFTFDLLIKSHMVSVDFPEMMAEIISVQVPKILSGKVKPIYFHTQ", "experiment": "UPITT_HCI_U2OS_AR_TIF2_Nucleoli_Antagonist: University of Pittsburgh U2OS Androgen Receptor-Transcriptional Intermediary Factor 2 (AR-TIF2) Antagonism High Content Imaging Assay for Nucleoli Translocation (AID 2283997)", "procedure,_shortened": "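Antagonism is read as loss of nucleolar AR-RFP signal relative to DHT, imaged in U2OS cells also carrying GFP-TIF2. Compounds screened at 20 uM final, 0.2% DMSO; primary actives retested in triplicate.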"}, "[2]": {"biological_target": "Nucleoli Translocation, AR (gene 367) (UniProt P10275)", "experiment": "UPITT_HCI_U2OS_AR_TIF2_Nucleoli_Agonist: University of Pittsburgh U2OS Androgen Receptor-Transcriptional Intermediary Factor 2 (AR-TIF2) Agonism High Content Imaging Assay for Nucleoli Translocation (AID 2283998)", "procedure,_shortened": "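Nucleolar translocation of AR-RFP, with TIF2-GFP coexpressed in human osteosarcoma U2OS, imaged by high-content fluorescence. Compounds tested singly at 20 uM final, confirmed in triplicate, then titrated 0.195–50 uM final; gain-of-signal relative to DMSO.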"}, "[3]": {"biological_target": "Ratio of Nucleoli Translocation and Cytoplasm, AR (gene 367) (UniProt P10275)", "sequence (P10275 whole entry, looked up)": "as above", "experiment": "UPITT_HCI_U2OS_AR_TIF2_Nucleoli_Cytoplasm_Ratio_Antagonist: University of Pittsburgh U2OS Androgen Receptor-Transcriptional Intermediary Factor 2 (AR-TIF2) Antagonism High Content Imaging Assay for Ratio of Nucleoli Translocation and Cytoplasm (AID 2283999);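 further: antagonists lower the DHT-driven ratio of nucleolar to cytoplasmic red signal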", "procedure,_shortened": "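This antagonist-mode endpoint tracks AR-RFP localisation, the nucleolus-to-cytoplasm intensity ratio, in TIF2-GFP-coexpressing U2OS cells. DMSO stays at or below 0.5%; testing spans 20 uM single-dose and 0.195–50 uM series, with DHT setting the activity baseline.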"}, "[4]": {"biological_target": "Ratio of Nucleoli Translocation and Cytoplasm, AR (gene 367) (UniProt P10275)", "experiment": "UPITT_HCI_U2OS_AR_TIF2_Nucleoli_Cytoplasm_Ratio_Agonist: University of Pittsburgh U2OS Androgen Receptor-Transcriptional Intermediary Factor 2 (AR-TIF2) Agonism High Content Imaging Assay for Ratio of Nucleoli Translocation and Cytoplasm (AID 2284000);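 further: hits raise the red nucleolar to cytoplasm ratio above vehicle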", "procedure,_shortened": "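Compounds tested at 20 uM final in primary screen (0.2% DMSO) and 0.195-50 uM final in dose-response (0.5% DMSO). Imaging of human U2OS cells bearing RFP-AR and GFP-TIF2; endpoint is nucleoli/cytoplasm red signal ratio, positive direction relative to DMSO.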"}, "[5]": {"experiment": "CCTE_Harrill_HTTr_Apoptosis_DMEM_12hr: (Pilot) CCTE's 12-hour Apoptosis Assessment for the High-Throughput Transcriptomics (HTTr) Platform, in MCF-7 cells cultured in DMEM + 10% fetal bovine serum, Harrill Lab (AID 2283982; active means hit-call score of the fitted dose curve at least 0.9, where 1 is the maximum; inactive means score below 0.9)", "procedure,_shortened": "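Caspase-3/7 activity was measured by high-content imaging (CellEvent Caspase 3/7 Green) after a 12-hour exposure of MCF-7 cells grown in DMEM with 10% FBS. Eight-point concentration series, fitted bidirectionally against vehicle.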"}, "[6]": {"experiment": "CCTE_Harrill_HTTr_Apoptosis_DMEM_24hr: (Pilot) CCTE's 24-hour Apoptosis Assessment for the High-Throughput Transcriptomics (HTTr) Platform, in MCF-7 cells cultured in DMEM + 10% fetal bovine serum, Harrill Lab (AID 2283983; active means hit-call score of the fitted dose curve at least 0.9, where 1 is the maximum; inactive means score below 0.9)", "procedure,_shortened": "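Caspase-3/7 activity read by high-content imaging (CellEvent Green reagent) 24 h after dosing. MCF-7 cells grown in DMEM with 10% FBS received an eight-point concentration series; fits were bidirectional versus DMSO.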"}, "[7]": {"experiment": "CCTE_Harrill_HTTr_Apoptosis_PRF_DMEM_6hr: (Pilot) CCTE's 6-hour Apoptosis Assessment for the High-Throughput Transcriptomics (HTTr) Platform, in MCF-7 cells cultured phenol red-free DMEM + 10% charcoal-stripped fetal bovine serum, Harrill Lab (AID 2283984; active means hit-call score of the fitted dose curve at least 0.9, where 1 is the maximum; inactive means score below 0.9)", "procedure,_shortened": "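Caspase-3/7 activity (CellEvent Green) read by high-content imaging 6 h after dosing, eight concentrations. Cells: MCF-7, phenol red-free DMEM with 10% charcoal-stripped serum. Curves fit both directions against DMSO.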"}, "[8]": {"experiment": "CCTE_Harrill_HTTr_Apoptosis_PRF_DMEM_12hr: (Pilot) CCTE's 12-hour Apoptosis Assessment for the High-Throughput Transcriptomics (HTTr) Platform, in MCF-7 cells cultured in phenol red-free DMEM + 10% charcoal-stripped fetal bovine serum, Harrill Lab (AID 2283985; active means hit-call score of the fitted dose curve at least 0.9, where 1 is the maximum; inactive means score below 0.9)", "procedure,_shortened": "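Caspase-3/7 activity by CellEvent Green high content imaging after 12 h compound exposure (eight concentrations) in MCF-7 grown in phenol red-free DMEM plus 10% charcoal-stripped serum; DMSO as baseline.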"}, "[9]": {"experiment": "CCTE_Harrill_HTTr_Apoptosis_PRF_DMEM_24hr: (Pilot) CCTE's 24-hour Apoptosis Assessment for the High-Throughput Transcriptomics (HTTr) Platform, in MCF-7 cells cultured in phenol red-free DMEM + 10% charcoal-stripped fetal bovine serum, Harrill Lab (AID 2283986; active means hit-call score of the fitted dose curve at least 0.9, where 1 is the maximum; inactive means score below 0.9)", "procedure,_shortened": "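Eight concentrations tested for 24 h on MCF-7 grown in charcoal-stripped serum, phenol red-free DMEM. High content imaging of CellEvent Caspase 3/7 Green signal gives apoptosis read-out, fitted both ways relative to DMSO.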"}},
  "note": "Records with an inconclusive call do not appear. Calls of active or inactive are those of the source. How the source made its calls, unless noted: active means hit-call score of the fitted dose curve at least 0.9, where 1 is the maximum; inconclusive means response in the unintended direction; inactive means score below 0.9.",
  "data": [
    {"smiles": "Oc1ccc2ccc3cccc4ccc1c2c34", "values": [
      {"measurement": "AC50", "setting": "DIO1 (gene 1733)", "result": "100 µM (active)"}
    ]},
    {"smiles": "O=C1CCCO1", "values": [
      {"measurement": "outcome", "setting": "[1]", "result": "inactive"}
    ]},
    {"smiles": "C[N+](C)(C)CC1CO1", "note": "(stereo not given)", "values": [
      {"measurement": "outcome", "setting": "[2]", "result": "inactive"},
      {"measurement": "outcome", "setting": "[3]", "result": "inactive"},
      {"measurement": "outcome", "setting": "[4]", "result": "inactive"}
    ]},
    {"smiles": "CCCCC(CC)COC(=O)c1ccc(C(=O)OCC(CC)CCCC)c(C(=O)OCC(CC)CCCC)c1", "note": "(stereo not given)", "values": [
      {"measurement": "outcome", "setting": "[1]", "result": "inactive"},
      {"measurement": "outcome", "setting": "[3]", "result": "inactive"},
      {"measurement": "outcome", "setting": "[4]", "result": "inactive"}
    ]},
    {"smiles": "COP(=S)(OC)SCN1C(=O)c2ccccc2C1=O", "values": [
      {"measurement": "AC50", "setting": "DIO1 (gene 1733)", "result": "50.9 µM (active)"}
    ]},
    {"smiles": "Nc1ccc(Cl)cc1N", "values": [
      {"measurement": "outcome", "setting": "[1]", "result": "inactive"},
      {"measurement": "outcome", "setting": "[2]", "result": "inactive"},
      {"measurement": "outcome", "setting": "[3]", "result": "inactive"},
      {"measurement": "outcome", "setting": "[4]", "result": "inactive"}
    ]},
    {"smiles": "Cc1cc(N=Nc2ccccc2C)ccc1N", "values": [
      {"measurement": "AC50", "setting": "[1]", "result": "26.1 µM (active)"},
      {"measurement": "AC50", "setting": "[2]", "result": "77.9 µM (active)"},
      {"measurement": "outcome", "setting": "[3]", "result": "inactive"},
      {"measurement": "AC50", "setting": "[4]", "result": "84.9 µM (active)"}
    ]},
    {"smiles": "CO[C@@H]1[C@H](OC(=O)NC(=O)CCl)CC[C@]2(CO2)[C@H]1[C@@]1(C)O[C@@H]1CC=C(C)C", "values": [
      {"measurement": "AC50", "setting": "DIO1 (gene 1733)", "result": "17.8 µM (active)"},
      {"measurement": "outcome", "setting": "[1]", "result": "inactive"},
      {"measurement": "outcome", "setting": "[2]", "result": "inactive"},
      {"measurement": "outcome", "setting": "[3]", "result": "inactive"},
      {"measurement": "outcome", "setting": "[4]", "result": "inactive"}
    ]},
    {"smiles": "O=[N+]([O-])C(Br)(CO)CO", "values": [
      {"measurement": "AC50", "setting": "[1]", "result": "31.8 µM (active)"},
      {"measurement": "outcome", "setting": "[2]", "result": "inactive"},
      {"measurement": "outcome", "setting": "[3]", "result": "inactive"},
      {"measurement": "outcome", "setting": "[4]", "result": "inactive"}
    ]},
    {"smiles": "CN(C)[C@@H]1C(=O)C(C(N)=O)=C(O)[C@@]2(O)C(=O)C3=C(O)c4c(O)cccc4[C@@](C)(O)[C@H]3C[C@@H]12", "values": [
      {"measurement": "AC50", "setting": "DIO1 (gene 1733)", "result": "56.9 µM (active)"}
    ]},
    {"smiles": "CC(C)(O)c1cnn2c(-c3ccc(F)c(-c4c(F)cccc4C#N)c3)cnc2n1", "values": [
      {"measurement": "outcome", "setting": "[1]", "result": "inactive"},
      {"measurement": "outcome", "setting": "[2]", "result": "inactive"},
      {"measurement": "outcome", "setting": "[4]", "result": "inactive"}
    ]},
    {"smiles": "CNC(=O)Oc1cccc2c1OC(C)(C)C2", "values": [
      {"measurement": "outcome", "setting": "[1]", "result": "inactive"},
      {"measurement": "outcome", "setting": "[3]", "result": "inactive"}
    ]},
    {"smiles": "CC(C)(OOC(C)(C)c1ccccc1)c1ccccc1", "values": [
      {"measurement": "AC50", "setting": "[1]", "result": "38.5 µM (active)"},
      {"measurement": "outcome", "setting": "[3]", "result": "inactive"},
      {"measurement": "outcome", "setting": "[4]", "result": "inactive"}
    ]},
    {"smiles": "Nc1ccc([N+](=O)[O-])cc1", "values": [
      {"measurement": "outcome", "setting": "[1]", "result": "inactive"},
      {"measurement": "outcome", "setting": "[4]", "result": "inactive"}
    ]},
    {"smiles": "CS(=O)(=O)NC(=O)c1cc(Oc2ccc(C(F)(F)F)cc2Cl)ccc1[N+](=O)[O-]", "values": [
      {"measurement": "outcome", "setting": "[5]", "result": "inactive"},
      {"measurement": "outcome", "setting": "[6]", "result": "inactive"},
      {"measurement": "outcome", "setting": "[7]", "result": "inactive"},
      {"measurement": "outcome", "setting": "[8]", "result": "inactive"},
      {"measurement": "outcome", "setting": "[9]", "result": "inactive"}
    ]},
    {"smiles": "COC(=O)Nc1nc2ccccc2[nH]1", "values": [
      {"measurement": "outcome", "setting": "[2]", "result": "inactive"}
    ]},
    {"smiles": "CCNS(=O)(=O)C(F)(F)C(F)(F)C(F)(F)C(F)(F)C(F)(F)C(F)(F)C(F)(F)C(F)(F)F", "values": [
      {"measurement": "outcome", "setting": "[1]", "result": "inactive"},
      {"measurement": "outcome", "setting": "[4]", "result": "inactive"}
    ]},
    {"smiles": "CCCCCCCCn1sccc1=O", "values": [
      {"measurement": "AC50", "setting": "DIO1 (gene 1733)", "result": "54 µM (active)"}
    ]},
    {"smiles": "O=C(Nc1ccccc1)c1ccccc1I", "values": [
      {"measurement": "outcome", "setting": "[1]", "result": "inactive"},
      {"measurement": "outcome", "setting": "[2]", "result": "inactive"},
      {"measurement": "outcome", "setting": "[3]", "result": "inactive"},
      {"measurement": "outcome", "setting": "[4]", "result": "inactive"}
    ]},
    {"smiles": "CC(C)N(Cc1ccccc1)C(=O)C(C)(C)C", "values": [
      {"measurement": "outcome", "setting": "[1]", "result": "inactive"},
      {"measurement": "outcome", "setting": "[3]", "result": "inactive"},
      {"measurement": "outcome", "setting": "[4]", "result": "inactive"}
    ]},
    {"smiles": "C[C@]12C=CC3=C4CCC(=O)C=C4CC[C@H]3[C@@H]1CC[C@@H]2O", "values": [
      {"measurement": "AC50", "setting": "[2]", "result": "0.00188 µM (active)"},
      {"measurement": "AC50", "setting": "[4]", "result": "0.00266 µM (active)"}
    ]}
  ]
}
